# According to the supplement of paper PMC10338343:
# ± gives the standard deviation.
# Test system: MILI (PIWIL2) piRISC loaded with piRNA #1 (26 nt)
# Assay: pre-steady-state target cleavage rate (min^-1); guide: piRNA #1 5'p-UGAGGUAGUAGGUUGUAUAGUAUCCA; MIWI and MILI are mouse PIWI proteins and EfPiwi is from a freshwater sponge; tags in brackets are library labels; higher = faster piRNA-guided slicing of the target
# Settings: auxiliary factor: 500 nM mouse GTSF1
# Summary of the method: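 Active affinity-purified piRISC (1 nM) loaded with one synthetic guide was mixed with a transcribed, DNA-blocked target RNA library (0.1 nM), with or without 500 nM GTSF1 partner protein, in HEPES–potassium acetate buffer at 33 °C for 0–8 or 0–960 min. Uncleaved targets were sequenced, normalised to depth and to weakly complementary targets, and pooled across three trials, with k3 capped at 0.0001 min^-1. The pre-steady-state cleavage rate was determined with a burst-and-steady-state fit.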
row,Sequence,pre-steady-state target cleavage rate
1,GGAGACCUUACUAUACAACCUUCAACCUCA,0.00437 ± 0.003
2,GGAGACCUAUGUAUACAACCUCCUACCUCA,0.0161 ± 0.0038
3,GGAGAGGAUACUAUACAACGAACUACCUCA,0.0031 ± 0.0019
4,GGAGACCUUACAAUUCAACCUACUACCUCA,0.102 ± 0.013
5,GGAGACGAUACUUUUCAACCUACUACCUCA,0.171 ± 0.011
6,GGAGACCUAACUUUACAACCUACUACCUGA,0.0891 ± 0.041
7,GGAGACCUAUCUAAAGAACCUACUACCUCA,0.0183 ± 0.0054
8,GGAGACCUAUGUAUACUACCUACAACCUCA,0.0574 ± 0.0091
9,GGAGACCAUUCAAUACAACCUACUACCUCA,0.0561 ± 0.0083
10,GGAGACGAUAGUAUACAACCUACUACCACA,0.136 ± 0.015
11,GGAGACGAUACUAAUGAACCUACUACCUCA,0.0821 ± 0.011
12,GGAGACCUUACUAUACUACCUACUAGCUCA,0.142 ± 0.016
13,GGAGACCUAUGAUAGCAACCUACUACCUCA,0.00366 ± 0.0022
14,GGAGACCUAACUAUUCAACCUAGUACCUCA,0.0158 ± 0.0076
15,GGAGACCUAACUAUAGAUCCUACUACCUCA,0.203 ± 0.026
16,GGAGACCUAUGAUUACAACCUACUACCACA,0.00372 ± 0.0023
17,GGAGACCUAACUAUACAACCUACUUGCUCA,0.18 ± 0.062
18,GGAGACCUUACUAUACAACUACUACCUCA,0.0157 ± 0.0032
19,GGAGACCUUACAAUAGAACCUACUACCUCA,0.0823 ± 0.01
20,GGAGACCUAUGUUUACUACCUACUACCUCA,0.00553 ± 0.0021

row,Sequence,pre-steady-state target cleavage rate
1,GGAGACCUAUGUAUUCAAGCUACUACCUCA,0.109 ± 0.011
2,GGAGACCUUAUAUACAACCUACUACCUCA,0.0314 ± 0.0072
3,GGAGACCUAUCUUAUCAACCUACUACCUCA,0.0106 ± 0.0025
4,GGAGACGAUACUUUACAACCUACUAGCUCA,0.0695 ± 0.013
5,GGAGACCUAUCUAUACUACCUUCUACCUCA,0.00727 ± 0.003
6,GGAGACCUAUGAAUACGACCUACUACCUCA,0.00583 ± 0.0037
7,GGAGACCUAUGUAUACAACCUACUUACCUCA,0.0503 ± 0.0043
8,GGAGACGUUACUAAACAACCUACUACCUCA,0.153 ± 0.012
9,GGAGACCUUAGUAUACAACCAACUACCUCA,0.00446 ± 0.0029
10,GGAGACCUAUGAUAUCAAGGAACUACCUCA,< 0.0001
11,GGAGACCUAUGAUAACAACCUACUACCUUA,0.00415 ± 0.003
12,GGAGUGGAUACUAUUCAACCUACAACCUCA,0.0706 ± 0.01
13,GGAGACCUAUCUAUACUACCAACUACCUCA,0.00495 ± 0.0022
14,GGAGACCUAUGUAUACAACCUAGCUACCUCA,0.00713 ± 0.0027
15,GGAGACCUUACUUUACAACCUACUAGCUCA,0.111 ± 0.02
16,GGAGACCUAUGAUAACAACGUACUACCUCA,0.00353 ± 0.0022
17,GGAGUGCAUACUUUACAACCUACUACCUCA,0.166 ± 0.0083
18,GGAGACCUUACUAUACAAGCAACUACCUCA,0.0104 ± 0.0031
19,GGAGACCUAUCAAUACAACCUACUAGCUCA,0.0299 ± 0.0076
20,GGAGACCUAUGAUAUGUACCUACUGACCUCA,< 0.0001
